Data published in PubChem BioAssay (EPA / NIEHS).
Results filed as inconclusive are left out. Activity calls are given as the source filed them. Rule for the calls, unless noted: active = hit-call score of the fitted dose curve at least 0.9, where 1 is the maximum; inconclusive = response in the unintended direction; inactive = score below 0.9.

How the values were obtained:
[1] = TOX21_p53_BLA_p2_viability: Viability Assessment in the Tox21 HCT-116 p53 Agonism Beta-lactamase Assay, Phase 2 (AID 2283591);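 note: compound exposure lasted 16 h at 37 °C; actives lower the ATP signal meaning cytotoxicity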
Method in brief: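 HCT-116 p53-bla cells (4000/well) rested 5 h at 37C, then received compounds in DMSO (217-fold dilution) for 16 h at 37C, 5% CO2. After the CCF4 read, CellTiter-Glo was added; ATP luminescence was read after 30 min at room temperature.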

[2] = target: Cellular tumor antigen p53 (Homo sapiens) (UniProt P04637); test: TOX21_p53_BLA_p2_ratio: Tox21 HCT-116 p53 Agonism Beta-lactamase Assay, Ratio, Phase 2 (AID 2283592)
Method in brief: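 HCT116 cells carrying a p53-responsive beta-lactamase reporter were plated, incubated 5 h at 37C, then dosed with compounds in DMSO (217-fold dilution) for 16 h. CCF4-AM substrate was added for 2 h at room temperature; the 460/530 nm emission ratio gave gain-of-signal activity relative to DMSO.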

[3] = TOX21_p53_BLA_p3_viability: Viability Assessment in the Tox21 HCT-116 p53 Agonism Beta-lactamase Assay, Phase 3 (AID 2283593);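 note: cells exposed to compound for 16 h before reading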
Method in brief: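 HCT-116 cells (4000/well) rested 5 h at 37C, then got DMSO compounds by pin tool (217-fold dilution) for 16 h at 37C, 5% CO2. After the bla read, CellTiter-Glo was added and luminescence read at 30 min, room temperature.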

[4] = target: Cellular tumor antigen p53 (Homo sapiens) (UniProt P04637); test: TOX21_p53_BLA_p3_ratio: Tox21 HCT-116 p53 Agonism Beta-lactamase Assay, Ratio, Phase 3 (AID 2283596)
Method in brief: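 HCT116 p53-bla cells (4000/well) given compound in DMSO (217-fold dilution) after 5 h, incubated 16 h at 37C. CCF4-AM substrate 2 h at room temperature; 460/530 nm emission ratio, gain fitted against DMSO.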

[5] = TOX21_p53_BLA_p4_viability: Viability Assessment in the Tox21 HCT-116 p53 Agonism Beta-lactamase Assay, Phase 4 (AID 2283597);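 note: hits lower the luminescence signal meaning cytotoxicity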
Method in brief: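 HCT116 p53-bla cells (4000/well) rested 5 h at 37C, then received compounds in DMSO (217-fold dilution) for 16 h at 37C, 5% CO2. CellTiter-Glo was added after the CCF4-AM read, and luminescence was read after 30 min at room temperature.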

[6] = target: Cellular tumor antigen p53 (Homo sapiens) (UniProt P04637); test: TOX21_p53_BLA_p5_ratio: Tox21 HCT-116 p53 Agonism Beta-lactamase Assay, Ratio, Phase 5 (AID 2283599)
Method in brief: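 HCT-116 cells carrying a p53-inducible beta-lactamase reporter were seeded at 4000 cells/well and dosed after 5 h with compound in DMSO (217-fold dilution). After 16 h at 37C, CCF4-AM substrate was added for 2 h, and the 460/530 nm emission ratio was scored as gain-of-signal versus DMSO.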

[7] = TOX21_p53_BLA_p5_viability: Viability Assessment in the Tox21 HCT-116 p53 Agonism Beta-lactamase Assay, Phase 5 (AID 2283600)
Method in brief: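 Cells were plated at 4000/well, rested 5 h at 37C, then given compounds in DMSO (217-fold dilution) for 16 h at 37C, 5% CO2. Following the CCF4-AM beta-lactamase read, CellTiter-Glo was added and luminescence was read after 30 min at room temperature.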

[8] = target: Cellular tumor antigen p53 (Homo sapiens) (UniProt P04637); test: TOX21_p53_BLA_p4_ratio: Tox21 HCT-116 p53 Agonism Beta-lactamase Assay, Ratio, Phase 4 (AID 2283601)
Method in brief: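 HCT116 cells carrying an inducible beta-lactamase reporter were plated at 4000 cells/well, rested 5 h, then exposed to compounds in DMSO (217-fold dilution) for 16 h at 37C. CCF4-AM substrate was loaded 2 h at room temperature; 460/530 nm emission ratio scored gain-of-signal versus DMSO.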

[9] = CCTE_Harrill_HTTr_Viability_MCF7: CCTE's 6-hour Cell Viability Assessment for the High-Throughput Transcriptomics (HTTr) Platform, in MCF-7 cells cultured in DMEM + 10% fetal bovine serum, Harrill Lab (AID 2284010; active = hit-call score of the fitted dose curve at least 0.9, where 1 is the maximum; inactive = score below 0.9)
Method in brief: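 Cells were dosed with chemicals in an eight-point dilution series, imaged 6 hours later for propidium iodide uptake, and the endpoint was analyzed by bidirectional fitting against DMSO as negative control.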

[10] = CCTE_Harrill_HTTr_Apoptosis_MCF7: CCTE's 6-hour Apoptosis Assessment for the High-Throughput Transcriptomics (HTTr) Platform, in MCF-7 cells cultured in DMEM + 10% fetal bovine serum, Harrill Lab (AID 2284011; active = hit-call score of the fitted dose curve at least 0.9, where 1 is the maximum; inactive = score below 0.9)
Method in brief: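 MCF-7 cells in DMEM + 10% fetal bovine serum were exposed to chemicals for 6 hours over an eight-point dilution series. Caspase-3/7 activation was imaged by high content imaging with CellEvent Caspase 3/7 Green; bidirectional fitting used DMSO as baseline.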

[11] = CCTE_Harrill_HTTr_CellCount_MCF7: CCTE's Cell Proliferation Assessment for the High-Throughput Transcriptomics (HTTr) Platform, Harrill Lab (AID 2284012);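 note: count of Hoechst-stained nuclei per well by high-content imaging in MCF-7 cells; cells exposed to compound for six hours; intended direction is loss of nuclei count meaning fewer cells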
Method in brief: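 Chemicals in eight-point dilution series are added to MCF-7 cells for six hours, nuclei are stained with Hoechst and imaged, and per-well nuclei counts are fitted in both directions relative to DMSO controls.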

[12] = target: Thyroid hormone receptor alpha (Rattus norvegicus) + Thyroid hormone receptor beta (Rattus norvegicus) (UniProt P18113+P63059); test: TOX21_TR_LUC_GH3_Antagonist_Followup: Tox21 GH3 Thyroid Hormone Receptor Antagonism Luciferase Follow-Up Assay (AID 2283942)
Method in brief: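 Rat pituitary GH3 cells with a TRα/TRβ-driven luciferase reporter, 5 h attachment, then 15 concentrations (92 uM to 5nM final) plus 1.0 nM T3 agonist, 24 h at 37C/5% CO2. ONE-Glo luminescence; signal change fitted against DMSO baseline.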

THRA (gene 7067) = THRA (gene 7067) (UniProt P10827); test: TOX21_TRA_COA_Antagonist_Followup_ratio: Tox21 Thyroid Hormone Receptor alpha Antagonism through Coactivator Recruitment Follow-Up Assay, Ratio (AID 2283953)
Method in brief: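 520:495 nm emission ratio (excitation 340 nm) reports fluorescein-SRC-2 peptide recruitment to GST-TRα LBD by TR-FRET with Tb anti-GST antibody. Values were normalized to DMSO (0%) and T3 control wells (100%); loss of signal indicated antagonism.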

[13] = TOX21_TRB_BLA_Antagonist_Followup_viability: Viability Assessment in the Tox21 Thyroid Hormone Receptor beta Antagonism Beta-lactamase (BLA) Follow-Up Assay (AID 2283961)
Method in brief: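 HEK293T cells stably expressing GAL4-DBD/human TRβ-LBD with UAS-bla reporter, 3,000 cells/well in phenol red-free DMEM, 2% charcoal-stripped FBS. Compounds at 11 concentrations in triplicate, 18 h at 37C/5% CO2; viability by CellTiter-Glo luminescence after 30 min at room temperature.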

[14] = target: Retinoic acid receptor RXR-alpha (Homo sapiens) (UniProt P19793); test: TOX21_TR_RXR_BLA_Antagonist_Followup_ratio: Tox21 Thyroid Hormone Receptor beta Retinoid X Receptor alpha (RXRa) Antagonism Beta-lactamase (BLA) Follow-Up Assay, Ratio (AID 2283972)
Method in brief: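 RXRa-UAS-bla HEK293T cells in phenol red-free DMEM with 2% charcoal-stripped FBS; compounds at 11 concentrations in triplicate, 16 h at 37C. LiveBLAzer FRET-B/CCF4-AM substrate 2 h at room temperature; read as 460:530 nm ratio versus DMSO.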

THRB (gene 7068) [15] = target: THRB (gene 7068) (UniProt P10828); test: TOX21_TRB_BLA_Antagonist_Followup_ratio: Tox21 Thyroid Hormone Receptor beta Antagonism Beta-lactamase (BLA) Follow-Up Assay, Ratio (AID 2283958)
Method in brief: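 HEK293T TRb-bla (GAL4 DBD + hTRβ LBD), 2% cs-FBS phenol red-free DMEM, 5 h attach; cpds 11-pt triplicate, 18 h 37C; CCF4-AM 2 h RT; 460/530 ratio vs DMSO; CellTiter-Glo viability same wells.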

THRB (gene 7068) [16] = target: THRB (gene 7068) (UniProt P10828); test: TOX21_TRB_COA_Antagonist_Followup_ratio: Tox21 Thyroid Hormone Receptor beta Antagonism through Coactivator Recruitment Follow-Up Assay, Ratio (AID 2283967)
Method in brief: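 Cell-free TR-FRET coactivator recruitment with GST-tagged TRβ LBD (5.0 nM) and fluorescein-labeled SRC-2 peptide (200 nM) detected by terbium anti-GST antibody (2 nM). The 520:495 nm emission ratio was normalized to DMSO (0%) and T3 (100%).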

Measured: AC50

Chain of Cellular tumor antigen p53 (Homo sapiens) (P04637 whole entry, looked up): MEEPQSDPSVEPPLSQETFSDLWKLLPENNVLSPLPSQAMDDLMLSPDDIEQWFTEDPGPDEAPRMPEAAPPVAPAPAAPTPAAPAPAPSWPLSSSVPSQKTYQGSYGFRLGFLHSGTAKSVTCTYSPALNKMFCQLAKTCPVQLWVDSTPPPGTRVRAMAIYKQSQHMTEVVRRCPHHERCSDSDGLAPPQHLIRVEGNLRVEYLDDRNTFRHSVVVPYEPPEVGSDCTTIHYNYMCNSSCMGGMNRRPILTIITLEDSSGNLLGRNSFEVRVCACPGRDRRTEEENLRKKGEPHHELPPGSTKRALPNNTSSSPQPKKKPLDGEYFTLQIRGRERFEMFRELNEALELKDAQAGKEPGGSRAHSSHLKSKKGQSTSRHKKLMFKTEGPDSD
Chain of THRB (gene 7068) (P10828 whole entry, looked up, the tested form may be a part): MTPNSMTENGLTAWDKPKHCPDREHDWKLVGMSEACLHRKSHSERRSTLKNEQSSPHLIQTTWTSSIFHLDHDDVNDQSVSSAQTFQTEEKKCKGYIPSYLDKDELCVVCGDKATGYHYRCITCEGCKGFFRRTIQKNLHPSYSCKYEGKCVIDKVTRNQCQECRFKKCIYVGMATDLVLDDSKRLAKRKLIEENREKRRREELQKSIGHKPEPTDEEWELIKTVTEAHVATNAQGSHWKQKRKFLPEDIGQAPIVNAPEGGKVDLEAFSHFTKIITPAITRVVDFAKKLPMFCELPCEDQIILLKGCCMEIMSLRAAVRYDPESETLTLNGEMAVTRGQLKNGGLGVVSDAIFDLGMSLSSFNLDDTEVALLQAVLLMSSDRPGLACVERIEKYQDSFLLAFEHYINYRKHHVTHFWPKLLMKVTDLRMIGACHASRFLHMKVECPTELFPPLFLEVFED
Chain of THRA (gene 7067) (P10827 whole entry, looked up, the tested form may be a part): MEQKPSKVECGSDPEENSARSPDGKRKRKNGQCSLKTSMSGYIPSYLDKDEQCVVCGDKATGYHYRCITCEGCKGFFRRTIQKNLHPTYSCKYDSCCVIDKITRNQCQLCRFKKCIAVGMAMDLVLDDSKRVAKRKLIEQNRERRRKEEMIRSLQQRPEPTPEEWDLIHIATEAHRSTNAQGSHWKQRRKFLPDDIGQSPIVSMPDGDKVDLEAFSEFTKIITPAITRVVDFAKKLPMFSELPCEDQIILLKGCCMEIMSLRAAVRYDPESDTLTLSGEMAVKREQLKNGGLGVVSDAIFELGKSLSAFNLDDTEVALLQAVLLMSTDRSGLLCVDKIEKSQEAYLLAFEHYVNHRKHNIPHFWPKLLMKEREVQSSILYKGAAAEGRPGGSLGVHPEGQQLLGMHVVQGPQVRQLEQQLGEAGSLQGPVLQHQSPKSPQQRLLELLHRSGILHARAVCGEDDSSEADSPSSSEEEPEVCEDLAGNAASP
Chain of Retinoic acid receptor RXR-alpha (Homo sapiens) (P19793 whole entry, looked up): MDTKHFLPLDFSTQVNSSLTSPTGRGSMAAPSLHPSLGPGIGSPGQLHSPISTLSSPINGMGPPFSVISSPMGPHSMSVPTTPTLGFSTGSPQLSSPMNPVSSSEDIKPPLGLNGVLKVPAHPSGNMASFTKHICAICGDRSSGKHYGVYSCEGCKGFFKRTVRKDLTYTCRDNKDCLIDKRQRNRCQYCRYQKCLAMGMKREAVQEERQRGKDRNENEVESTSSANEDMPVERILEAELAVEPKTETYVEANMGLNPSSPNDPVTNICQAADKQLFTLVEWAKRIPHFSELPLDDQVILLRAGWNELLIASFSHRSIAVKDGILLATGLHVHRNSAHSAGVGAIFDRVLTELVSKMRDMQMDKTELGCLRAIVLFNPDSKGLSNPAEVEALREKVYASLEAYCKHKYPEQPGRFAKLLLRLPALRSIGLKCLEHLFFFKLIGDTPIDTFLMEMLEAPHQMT

CCCCC(=O)O[C@]1(C(=O)CO)[C@@H](C)C[C@H]2[C@@H]3CCC4=CC(=O)C=C[C@]4(C)[C@@]3(F)[C@@H](O)C[C@@]21C
active: [5] 38.7 µM
not listed: [12] | THRA (gene 7067) | [13] | [14] | THRB (gene 7068) [15] | THRB (gene 7068) [16]
inactive: all other assays above

CC[C@@]1(O)C(=O)OCc2c1cc1n(c2=O)Cc2cc3c(CN(C)C)c(O)ccc3nc2-1
inactive: [12] | THRA (gene 7067) | [13] | [14]
active: [1] 7.02 µM | [2] 0.807 µM | [3] 7.35 µM | [4] 0.381 µM | [5] 7.74 µM | [6] 0.692 µM | [7] 7.27 µM | [8] 6.7 µM

Cc1nc2ccccc2n1Cc1ccc(Cl)cc1
not listed: [9] | [10] | [11] | [12]
inactive: all other assays above

O=C(O)c1cc(-c2ccc(F)cc2F)ccc1O
inactive: [1] | [2] | [3] | [4] | [5] | [6] | [8]
